Assay results taken from PubChem BioAssay AID1508600 (Functional Genomics Laboratory (NCATS/FGL), 2020).
In all, about 53,000 sequences went through this assay and about 3,700 (7%) were called active. The sample as a whole holds a higher share of actives than the screen did. Unmarked numbers belong to inactive results.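 Rule for the calls: active = gene knockdowns whose robust z-score for IL-1 alpha signal is at least 2 or at most -2, so actives lie on both sides; inactive = the rest.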

Test: Components of the Cytosolic LPS Sensing Pathway: Gene Identification via Genome-wide siRNA Screen;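 note: robust z of the log signal after scaling to non-targeting control siRNA wells of the plate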
Details: RAW264.7 macrophages, IL-1a HTRF, actives lie on both sides, screened at 100 nM (by protocol), cells primed 5 h with Pam3CSK4 first
Summary of the method: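 IL-1a HTRF of supernatants after 24 hour LipidA transfection of Pam3CSK4-primed (5 hours) RAW264.7 cells, 48h post-siRNA transfection (100 nM). Scores: percent of plate negative-control median, then log-based robust z-score.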

| Sequence | z-score |
| --- | --- |
| GGACCUGUUUGAGCAGAGGTT against Eps8l2 | 0.539 |
| GGAGCAUCACUCUUAACAUTT against Krt71 | 1.58 |
| GGCAACUUCAAGUCCAUAUTT against Pnma3 | 3.18 (active) |
| GGGCCAAGGAAGAACUUCATT against Clec12a | -0.655 |
| GGUAUAUAGGGCUGUGGCUTT against Pigs | -0.822 |
| GCUCUCUAUAGGAUAAUGGTT against Vwa5b2 | -1.86 |
| CCUCACAAAGCACAAUAUCTT against Sntg1 | -1.46 |
| GAGUAUCAUUUCCUGUUUUTT against Olfr389 | -0.395 |
| GGAGAAGGGCCUGAAGUAUTT against Lsm5 | -1.77 |
| GGACAACACUGUCAAUCAUTT against Olfr922 | -2.39 (active) |
| CCUUACCACAUCCUUGUCGTT against Fcf1 | -1.33 |
| GGUCUUCUACUCCUUCUCATT against Slc6a19 | -2.09 (active) |
| GCAGAGAUACCUAUCAAAGTT against Angptl4 | 1.16 |
| CCCUCAUGUUUAGCGAGCATT against Kcnj3 | 0.644 |
| GGACAUCGGCUACAACACCTT against Fzd10 | -2.08 (active) |
| GGUGGUUUUUUGUUGUUGUTT against Lhfpl4 | 0.277 |
| CCCUCAAAACCUAUGCCUUTT against Ugt1a2 | 0.715 |
| GGAUUUGGAGCAGGUGGAUTT against Avpr1b | -0.97 |
| GGAGCUUCGAAAAAAGUUGTT against Pex16 | 0.329 |
| GGUUCCUAAACAUACUUGUTT against Swi5 | 0.478 |
| CGUAGCACUUCUUCUCUUATT against Dync1li2 | 0.484 |
| GUUCAAGACGGAGAAGAGGTT against Gpr27 | 3.03 (active) |

| Sequence | z-score |
| --- | --- |
| GCUGUACACAGUGAGGAAGTT against Gcat | 5.42 (active) |
| GGUGGCUAAAAGCUCUUCCTT against Odc1 | 1.9 |
| GGUUGUAAAGGAAGAGAAGTT against Lyve1 | 0.397 |
| GGAGUUUUCUCGAAACUUCTT against Fate1 | 0.993 |
| GAUUCUCAUCUCAAUAAGCTT against Serpinb9g | 0.439 |
| GGACAACCACUUUAAGCUUTT against Tars2 | 1.04 |
| GGGAUUACCAAAAAGGCAUTT against Senp7 | 0.128 |
| CCCACCACAAGCUAAUACATT against Ubac1 | -0.0826 |
| GGAAAGUUUGCACUGUAAATT against Tiam2 | -0.207 |
| GCAUCUGGGACAUUUAGAGTT against Cd200r3 | -1.08 |
| GGAGCUGAAUCAUUAUCUGTT against Rabep1 | -0.0512 |
| CGGUACAGGGUAAAGGACATT against Prss41 | 0.00568 |
| GGAAUGACAAGAUUAUUGUTT against Ercc3 | 0.157 |
| GGUCCUAUGGAUUAAUGCUTT against Ccn4 | 3.46 (active) |
| GCUUACCUUGUUCUUAAAGTT against D2hgdh | -1.62 |
| GGACUUCAUGGGUCGCUUUTT against Gstm2 | -0.185 |
| GGAAUGUUACAUUUCAGUUTT against Adam1a | 2.15 (active) |
| GGGUUUCUUACUGAAGAAATT against Mindy2 | -1.43 |
| GGAACUAAUGUGCAGGAGGTT against Suclg2 | 0.459 |
| GGUGAAGAAAGCGGAAAAGTT against Cstf3 | -0.19 |
| GGUUACCUAUUGGAUGACATT against Muc19 | -1.43 |
| GGACCUAAAGAAUUCAUCGTT against Unc79 | 0.109 |

| Sequence | z-score |
| --- | --- |
| GCACAUACAGAGCUCGUCUTT against Zkscan6 | -0.471 |
| GCUUCUCAGAAGAUGUACUTT against Rgs16 | -1.06 |
| GGAGAUUUUCCAGAGGCUGTT against Josd1 | -2.24 (active) |
| GGAUCUUGAUAGACUGAUGTT against Rhox5 | 0.362 |
| CCAAUCGGUGAUCAAGAAATT against Tfap2e | -0.525 |
| GGACUCUUUUUGUUCUUUGTT against Vgll2 | -1.22 |
| CGGCCUAACAGCCAGACUUTT against 1700013G24Rik | 0.9 |
| GGCUGGAUGUAGAAAAUAUTT against Aspm | -2.1 (active) |
| GGGCCAGCAUGUUAUCUGUTT against Kat8 | -0.8 |
| GGGAGGAUACCUUCUAUGUTT against Atf6b | -0.43 |
| GGAGGCCUUGUACUUACACTT against Rspo1 | 1.26 |
| GGUGACUAACGAGAUCAUUTT against Slc19a1 | 0.913 |
| CCAGCUUUUGUUUGUUAGATT against Trappc11 | 0.56 |
| GGAGGGAGCAGAUUGAAACTT against Eri2 | -0.281 |
| CCAGAGAGAUACCUGAUCUTT against Tas2r113 | -0.993 |
| GGUACUGGAAGAGGAGGUATT against Ppil3 | -0.507 |
| CUGUUACCUAUCCCUCAUCTT against Sstr3 | -0.663 |
| GGGUGCCUACUUGAUCCUUTT against Hgh1 | 1.63 |
| GGAGACAAAGCAUUAUCUATT against Usp33 | -0.366 |
| GGGUUUCAUUAAAUUUCCUTT against Cyp2g1 | -2.06 (active) |
| GCACAUGUAUCCAUGCUUCTT against Kcnj11 | -0.815 |
| GGUGCUUUAUUAGGUAUUCTT against Atp6v1g3 | -1.26 |

| Sequence | z-score |
| --- | --- |
| GGUAGAGCUGCACUUUGGATT against Hddc3 | -1.43 |
| GGAAGCAAACUUAAAGUGUTT against Ewsr1 | 2.17 (active) |
| GCUAAGGACUCAGCAAAACTT against Coq5 | 0.733 |
| GGCUAAAACACUUAUCAAUTT against Poteg | -2.32 (active) |
| GGAGCGAGGAAUCAAUGUUTT against Prss8 | 2.86 (active) |
| GGGCAACUAUCUUCAAAAATT against Nxnl2 | 0.328 |
| GGAGCAUUGCCUUUUAAAGTT against Psph | -0.474 |
| GCUUAUAAAAGACUUACUGTT against Sec24b | 0.414 |
| GCUGUGAAUUCCAAAUGCGTT against Myh4 | 3.33 (active) |
| GGAAAGAACAACAAAGGAGTT against Snx9 | 0.84 |
| GGCUGAAGUUCAUGAUGGCTT against Cd209d | 1.7 |
| GCCUUCUGGCAAGAAUCUUTT against Krtap9-3 | 1.21 |
| GGAAACACCAAGAUUCCAGTT against Sprr3 | -0.445 |
| CGACUGAUAGAUGAGUAAATT against C130026L21Rik | 0.424 |
| GGACAUUGUCAAUAUGCUCTT against Pygm | 0.633 |
| GGAUCUUGGAUAAAGUGUGTT against Gpr180 | 1.73 |
| GGAAAGAUGAGACCACCCGTT against Stau1 | -0.582 |
| CGUACAUCGUCGAGAUUUUTT against Rims1 | 0.839 |
| GGUUGUCUUUCUACUCGGGTT against Plpp1 | 1.37 |
| GGAUACGAAAACGACUGCATT against Pdpr | 2.05 (active) |
| GGGUAAAAGUAGCUGCCCUTT against Trp53inp2 | -0.401 |
| GGAUUCCCUGUAUGCCCAATT against Rpl36al | -0.23 |

| Sequence | z-score |
| --- | --- |
| GGCCAGACAUGUUGAAGAATT against Ssna1 | -2.42 (active) |
| GGCCAUAGUCCUGUUCACCTT against Nr2f2 | 0.492 |
| GCGAGAUUCUUGCUUACUCTT against Slc66a2 | -0.472 |
| GGAAUAUCACUUCCAUACATT against Ntrk3 | 0.587 |
| GGAAGUAAAGCUCUACAAGTT against Vps28 | 0.236 |
| GGACAUCUCCUUGAUCUUGTT against Slc1a5 | -0.95 |
| GCACGAGGAUGUGAUAUUCTT against Txndc2 | -0.65 |
| GCGCAGAGAUUACCUUAAGTT against Gtf3a | -0.543 |
| GCCACUCAGAGUGUGGAGUTT against Ddx20 | -0.95 |
| GCAAAUGUUGCCCAUCGUGTT against Ppp2r1b | 0.44 |
| UGGACUUGCUUCUCACAUCTT against Olfr694 | -2.22 (active) |
| GGUUUCGUCUUGAUAUCUATT against Trpc1 | -0.417 |
| CGAGAGUCUAACCAAGUACTT against Arhgdib | -1.89 |
| GGUCUUCCAAGGUCAGAAGTT against Cyp2d10 | 1.5 |
| GCAAAUUAAGCACUGUAAGTT against Dennd1b | 0.379 |
| GGGAAAUGCUUCUAAAAAUTT against Pcdhb11 | 0.377 |
| GGAGAGUCCAGUUUCCAUUTT against Rnf113a1 | 1.44 |
| CGGCAUGUCCUUCAUCGCUTT against Proser2 | -2.89 (active) |
| GGCAGUAACUUAAAACAGATT against Mecp2 | -0.139 |
| GGAUGUUUGCUCUUGAGCGTT against Isoc1 | -2.17 (active) |
